HCV inhibitor: inhibitors of hepatitis C virus infection; Huh7.5.1 HCVcc-Cre infection, luciferase reporter, 44 h; Potency, µM (top dose mostly 41.8 µM), for inactives: top-dose activity change, negative = inhibition, actives largely listed as inhibitors; 340,000 compounds, 3.4% hits; AID 651820; active means well fitted inhibition curve with a large enough effect; inconclusive means small, poorly fitted or top-dose-only effect, or another doubt; inactive means no such curve, though single readings can be large or run the other way; further: potency means the concentration at half of the fitted maximal effect
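Cells (1,000/well) were plated 4 h before compound, then infected with HCVcc-Cre virus (~0.5 moi). After 44 h further culture, infection was read as luciferase luminescence following a 15 min substrate incubation at room temperature.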
HCMV antiviral: inhibitors of human cytomegalovirus. AID 1259415. HFF cells, HCMV-luciferase reporter, 72 h; stronger effect = lower value. 410,000 compounds, 4.5% hits. activity change, negative = inhibition, % at 57.5 µM; in the data active means activity change below about -60%; inconclusive means no clear call, values can overlap the other calls; inactive means above about -39%
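Luciferase read-out from HCMV-luciferase-infected HFFs (MOI 1 PFU/cell) 72 h post infection at 37C; compounds added after 16 h cell attachment; activity normalized between buffer-only basal and Salinomycin (10uM) inhibitor controls.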
Marburg entry inh: blocks Marburg virus binding to or entry into cells; Marburg virus pseudotyped entry inhibition, cell reporter; Potency, µM (titrated, usually from 37.8 µM), inactives show at the highest dose activity change, negative = inhibition, most hits filed as inhibitors; 300,000 compounds, 1.8% hits; AID 540276; calls by dose curve; tested in HEK293 cells; further: potency means the concentration at half of the fitted maximal effect
FMDV inh: foot and mouth disease virus antiviral activity | FMDV antiviral cell-based qHTS | Potency, µM (titrated, usually from 57.9 µM), without a hit: at the highest dose activity change, negative = inhibition, actives largely listed as inhibitors | AID 1159524 | 410,000 compounds, 1.2% hits; calls by dose curve; tested in HEK293T cells; further: read-out not given here; potency means the concentration at half of the fitted maximal effect; nearly all actives have a fitted effect of over 45% in size
LASV entry inh: inhibitors of Lassa virus binding or cell entry | Lassa virus pseudotype entry inhibition, cell reporter | Potency, µM (series often up to 37.9 µM), inactives show top-dose activity change, negative = inhibition, usual class: inhibitors | 300,000 compounds, 1.2% hits | AID 540256; calls by dose curve; tested in HEK293 cells; further: potency means the concentration at half of the fitted maximal effect; nearly all actives have a fitted effect of over 50% in size
* marks the source's active call; other numbers are inactive results; ? = inconclusive; . = not tested or not shown; [ ] = another dose, or the depositor's remark. Most compounds without a hit are left out; they make up all but 7.9% or so of the library. On the % scale 0 is the no-effect control and ±100 the full control effect.

SMILES | HCV inhibitor | HCMV antiviral | Marburg entry inh | FMDV inh | LASV entry inh
CCCCCc1c(C)nc(Nc2ccc(F)cc2)[nH]c1=O | 0.2% | -70.1* | ? | ? | -6.9%
Cc1ccc(C(C)C)cc1OCC(=O)Nc1nnc(C2CC2)s1 | -22.6% | -84.0* | ? | -13.5% | ?
CN1CCN(Cc2cc(=O)n3ccsc3n2)CC1 | 5.5% | -88.8* | 5.8%[46.1 µM] | -11.8% | -5.2%[46.1 µM]
CC(NC(c1ccccc1)c1ccccc1)C(=O)N1CCCc2ccccc21 (stereo not given) | -9.9% | -24.5 | -36.6% | ? | ?
COC(=O)[C@@H](Cc1c[nH]c2ccccc12)NC(=O)c1ccc2c(c1)OCO2 | 15.0% | -104.6* | . | -2.4% | .
COc1ccc(Cl)cc1NC(=O)CN1CCN(Cc2ccccc2)CC1 | -11.5% | -26.8 | -6.8% | -8.4% | ?
Cc1nn(-c2ccccc2)c2c1C(O)CC(C)(C)C2 (stereo not given) | 6.4% | -37.4 | . | -14.2% | .
CN(C(=O)c1cccc(NC(=O)Cc2ccc(NC(=O)C3CCCN(C(=O)CCc4ccccc4)C3)cc2)c1)C1CCC1 (stereo not given) | -7.2%[8.37 µM] | -32.2 | . | 17.8µM* | .
CCCOC(=O)C(C)n1cnc2scc(-c3ccc(C)cc3)c2c1=O (stereo not given) | 22.4µM* | 5.4 | . | -4.4% | .
COC(=O)C1=C(c2ccc(F)cc2OCc2ccccc2)C[C@@H]2CC[C@H]1N2C(=O)NCCCc1ccccc1 | 10µM* | -25.7 | . | -30.0% | .
COC(=O)[C@]1(C)CC[C@@]2(C)CC[C@@]3(C)C4=CC=C5C(=CC(=O)C(O)=C5C)[C@@]4(C)CC[C@@]3(C)C2C1 (stereo not given in full) | . | . | . | 10µM* | .
O=C(O)C1Cc2ccccc2N2CCCC12 (stereo not given) | -29.2% | -61.1* | -0.6%[46.1 µM] | -8.3% | 10.0%[46.1 µM]
Cc1ccc(NC(=O)CCNS(=O)(=O)c2ccc3[nH]c(=O)oc3c2)cc1C | 10.7% | -8.1 | . | -0.4% | .
Cc1ccc(C)c(CN2CCc3nnc(CNC(=O)c4cc(C)oc4C)n3CC2)c1 | . | . | . | -20.5% | .
O=C1CC2OCC=C3CN4CCC56c7cc([N+](=O)[O-])ccc7N1C5C2C3CC46 (stereo not given) | -0.5% | -88.2* | . | 2.3% | .
Cc1ccc(S(=O)(=O)Cc2nc(-c3ccc(C(=O)NCc4ccccc4F)cc3)oc2C)cc1 | . | . | . | . | -20.2%[46.1 µM]
CCCCN(C)CC(O)Cn1cc(/C=C/C(=O)c2ccc(Br)cc2)c2ccccc21 (stereo not given) | . | -107.0* | ? | -19.1% | ?
CCCCN(C)C(=S)Nc1ccsc1C(=O)OC | -0.6% | 0.0 | . | -11.9% | .
O=C(O)c1cccc(-n2c(/C=C/c3ccc([N+](=O)[O-])cc3)nc3ccccc3c2=O)c1 | 11.6% | -62.2* | . | -20.0% | .
COc1ccc2oc(=N)c(C(=O)Nc3ccc(C)cc3)cc2c1 | -9.5% | 47.0 | . | 29.2% | .
Cc1cc(Nc2cccc(Cl)c2)nc2ccc(NC(=O)Cc3cccc(C(F)(F)F)c3)cc12 | . | -99.4* | . | -14.2% | -7.8%[46.1 µM]
CC(=NNC(=S)Nc1ccc(C)cc1)c1ccccn1 | ? | -93.8* | ? | 0.3% | ?
N=c1oc2cc(O)ccc2cc1C(=O)Nc1ccc(Br)cc1 | ? | -90.5* | ? | -15.6% | ?
COC(=O)c1ccc(Oc2nc(Nc3ccc(C)c(C)c3)nc(N(C)C)n2)cc1 | 8.91µM* | -10.3 | 15.3% | ? | -5.4%
CCOc1ccc(S(=O)(=O)Nc2cccc(C(=O)N3CCN(c4ccccn4)CC3)c2)cc1 | . | -61.5* | . | -26.6% | .
SMILES | HCV inhibitor | HCMV antiviral | Marburg entry inh | FMDV inh | LASV entry inh
C=CCOC(=O)C(C(C)=O)[C@@H](NC(=O)OC)c1ccc2ccccc2c1 (stereo not given in full) | . | . | 23.3%[14.2 µM] | . | .
CCCCN(C)CC(O)Cn1cc(/C=C/C(=O)c2ccc(C)cc2)c2ccccc21 (stereo not given) | 12.6µM* | -97.7* | ? | ? | ?
Cn1c(O)c(N=NC(=S)Nc2ccccc2F)c2cc(S(=O)(=O)N3CCOCC3)ccc21 | ? | -63.1* | ? | ? | ?
COC(=O)C1=C(c2ccccc2OCc2ccccc2)C[C@@H]2CC[C@H]1N2C(=O)NCCOc1ccccc1Cl | ? | -72.9* | 1.2% | -25.5% | .
Cc1cc(C(=O)N/N=C/c2c(C)[nH]c3ccccc23)n[nH]1 | 6.0% | 37.0 | -10.0%[46.1 µM] | 0.9% | 0.3%
CC(=O)NN1C(=O)c2ccccc2NC1c1cccc([N+](=O)[O-])c1 (stereo not given) | 42.2% | 24.7 | 3.7% | 2.4% | -3.5%
CCOc1ccccc1CN1CCC(Oc2ccc(C(=O)NCc3ccccn3)cc2)CC1 | -26.5% | 6.5 | . | -21.4% | .
Cc1nc2cc(NC(=O)C3CC34CCN(Cc3ccc(O)c(Cl)c3)CC4)ccc2s1 (stereo not given) | . | . | . | 6.1% | .
CNC(=O)c1c(O)c2cccc3c2n(c1=O)CCC3 | ? | -97.5* | 3.1% | -10.1% | ?
O=c1oc2ccccc2n1CSc1nc2ccccc2s1 | -16.8% | 116.5 | ? | 4.9% | 5.9%
CC1=NC=CC2C1=Nc1ccccc12 (stereo not given) | . | . | -0.6% | . | .
COc1cc2c(-c3ccc(C)cc3)nc3c(c(C)nn3-c3ccccc3)c2cc1OC | . | 17.8 | . | -17.5% | 0.7%[46.1 µM]
CCCCCNC(=O)c1cccc(S(=O)(=O)N2CC3(C)CC2CC(C)(C)C3)c1 (stereo not given) | ? | -1.6 | ? | 8.4% | 12.6µM*
CCSc1ncc(Cl)c(C(=O)N2CCN(c3ccc(OC)cc3)CC2)n1 | . | -12.5 | -7.7%[46.1 µM] | -9.8% | 1.1%[46.1 µM]
COc1ccc(-c2onc(C)c2C)cc1S(=O)(=O)N(C)Cc1ccco1 | . | ? | . | -17.4% | -20.3%[46.1 µM]
O=C(Nc1cc(S(=O)(=O)N2CCCCC2)ccc1Oc1ccccc1)C1=COCCO1 | 22.4µM* | -20.1 | . | -12.2% | .
CN(C(=O)CN1C(=O)c2ccc([N+](=O)[O-])cc2C1=O)C1CCCCC1 | 32.1% | -28.3 | 8.5% | -9.2% | 18.5%
O=C(Nc1ccccc1)N1CCN(c2ccc(C(F)(F)F)cn2)CC1 | ? | -35.3 | -20.1% | ? | 3.5%
CC1CCC(C(C)C)C(OC(=O)Cn2c(-c3ccc(F)cc3)[n+](C)c3ccccc32)C1 (stereo not given) | 10µM* | -102.4* | ? | ? | ?
Cc1cc(Cl)ccc1NC(=S)NCc1ccco1 | -16.8% | -61.2* | ? | 0.0% | 9.2%
